TDP1 cell CPT = DT40-hTDP1 cell growth loss with CPT | chicken DT40 Tdp1-/-;hTDP1 cells + 20 nM CPT, ATP luminescence, 48 h | Potency, µM (highest dose often 46.2 µM), for the others: top-dose activity change, negative = growth inhibition, usual class: inhibitors | actives 12% (n = 420,000); also: potency is read from the fitted curve at half-maximal effect; nearly all actives have a fitted effect of over 55% in size
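Chicken DT40 Tdp1-/- cells stably complemented with human TDP1 were seeded at 400 cells/well in medium containing 20 nM camptothecin, exposed to pin-transferred compounds, and grown at 37 °C for at least 48 hr. Viability was read as ATP luminescence.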
IL1B secr inh = blocks inflammasome-driven IL-1 beta release. activity change, % at 57.5 µM. THP-1 LPS/ATP IL-1B secretion, AlphaLISA, 16 h; active compounds read low. actives 4.7% (n = 360,000). AID 743279; in the data active = activity change below about -50%; inconclusive = mostly about -30% to -49%
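THP-1 cells pretreated 1 hr with compounds (up to 57.5 uM final), then stimulated with LPS (250 ng/mL final) plus ATP (1.25 mM final); secreted IL-1B measured by AlphaLISA after 16 hr, decreased signal indicating inhibition.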
DT40 TDP1 no CPT = qHTS for Inhibitors of human tyrosyl-DNA phosphodiesterase 1 (TDP1): qHTS in cells in absence of CPT | DT40 Tdp1-/- hTDP1 cells, no CPT, ATP luminescence, 48 h | AID 686978, 2013 | actives 15% (n = 420,000) | Potency, µM (titrated, usually from 46.2 µM), for the others: top-dose activity change, negative = growth inhibition, usual class: inhibitors; also: potency is read from the fitted curve at half-maximal effect; nearly all actives have a fitted effect of over 55% in size
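Seeded 400 DT40-hTDP1 cells/well (vehicle DMSO, no 20 nM CPT); pinned compounds; ≥48 hr at 37 °C; CellTiter-Glo luminescence as viability measure.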
HT1080-NT tox = kills 2HG-producing HT-1080-NT fibrosarcoma cells; HT-1080-NT fibrosarcoma viability, CellTiter-Glo ATP luminescence, 48 h; Potency, µM (titrated, usually from 46.1 µM), without a hit: at the highest dose activity, negative = less viability, most hits filed as cytotoxic; actives 1.6% (n = 360,000);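 also: NT is the 2HG producing partner of a matched IDH1 knockdown line; potency is read from the fitted curve at half-maximal effect; 0% = DMSO-treated cells and -100% = media-only wells without cells; nearly all actives have a fitted effect of over 55% in size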
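Read-out is CellTiter-Glo luminescence after 10 minutes at room temperature, following 48 hours' compound treatment of HT-1080-NT cells (750 cells/well, RPMI, 5% FBS, 37 degrees C).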
HT1080 IDH1KD tx = kills HT-1080 cells with IDH1 knockdown | HT-1080 IDH1 knockdown viability, ATP luminescence, 48 h | Potency, µM (titrated, usually from 46.1 µM), for inactives: top-dose activity, negative = toxicity, most hits filed as cytotoxic | actives 2% (n = 360,000);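 also: potency is read from the fitted curve at half-maximal effect; 0% = DMSO wells and -100% = cell-free medium wells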
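Using the IDH1-knockdown HT-1080 line run in the same batch and compound series as the NT line, viability after 48 h at 37 °C was determined by CellTiter-Glo luminescence and expressed as % activity.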
* marks the source's active call; other numbers are inactive results; i = inactive; ? = inconclusive; . = no result given; [ ] = another dose, or the depositor's remark. Compounds with a hit are over-represented: about 19% of the library has one in this group of screens. Unless noted, calls follow the shape of the dose curve; as a rule, active = well fitted curve in the direction sought with a large enough effect; inconclusive = small, poorly fitted or top-dose-only effect, or another doubt; inactive = no such curve, though single readings can be large; an effect the other way counts as inactive or inconclusive. Unless noted, % is scaled to controls: 0 for no effect and ±100 for the full control effect.

SMILES	TDP1 cell CPT	IL1B secr inh	DT40 TDP1 no CPT	HT1080-NT tox	HT1080 IDH1KD tx
CCc1ccc(NC(=O)CCCc2nnc3n(CC(C)C)c(=O)c4sccc4n23)cc1	21µM*	.	23µM*	.	.
CCOc1ccc(C2c3[nH]c4ccccc4c3CCN2C(=O)CSc2ccccc2)cc1 (configuration not stated)	?	.	21µM*	.	.
CC(C)n1cc(/C=C2/NC(=O)N(c3cccc(Cl)c3)C2=O)c2ccccc21	26µM*	0	?	-14%	?
Cn1cc(CCC(=O)N2CCCC(CCC(=O)NCc3ccc(F)c(F)c3)C2)cn1 (configuration not stated)	-6%	-5	-17%	2%	3%
CCCC[C@@H]1CNC(=O)C(=O)N1CC(C)(C)C	1%	25	7%	5%	5%
CCCN1C(=O)/C(=C/c2ccccc2OCc2ccc(C(=O)O)cc2)NC1=S	4%	8	-17%	-13%	-19%
Cc1[nH]n(-c2ccccc2)c(=O)c1C(c1ccc(O)c([N+](=O)[O-])c1)c1c(C)[nH]n(-c2ccccc2)c1=O	-2%	-1	-26%	2%	-1%
CCOC(=O)C1(CCOc2ccccc2)CCN(Cc2cccc(F)c2)CC1	16µM*	?	5.8µM*	-7%	-2%
CCOc1ccc2nc(NC(=O)CSc3ccc(Cl)cc3)sc2c1	?	-1	?	-17%	-18%
COc1ccc(-c2nnc(SCC(=O)Oc3cc(C)ccc3C)o2)cc1	14%	.	-2%	.	.
CCOC(=O)N1CCN(C(=O)/C(=C/c2cccs2)NC(=O)c2cccs2)CC1	6%	20	-19%	-9%	17%
COc1ccc(CC(=O)NCc2nnc(SCC(=O)Nc3cccc(F)c3)n2C)cc1	1%	32	-24%	9%	-8%
CS(=O)(=O)Nc1cccc(NC(=O)C2Cc3c(-c4cccc(F)c4)ccnc3O2)c1 (configuration not stated)	5.2µM*	-10	3.3µM*	2.1µM*	?
Cc1ccc(C(=O)COC(=O)CN2C(=O)C3C4C=CC(C4)C3C2=O)cc1C (configuration not stated)	-9%	-14	-1%	0%	-1%
CCOC(=O)C1=C(c2ccccc2)OC(N)=C(C#N)C1c1ccncc1 (configuration not stated)	23µM*	-15	?	-6%	-3%
O=C(NCc1ccccn1)/C(=N/O)c1ccccc1	15µM*	12	15µM*	25%	26%
CCOC(=O)C1(CC2CC2)CCN(C(=O)c2cc(OC)nc3ccccc23)CC1	?	-17	?	15%	0%
CC(C)(C)NC(=O)COC(=O)CNC(=O)C1CCCCC1	-5%	.	5%	.	.
CCOc1ccc(NC(=O)Cn2c(=O)n(CCCCCC(=O)NCc3ccccc3)c(=O)c3sccc32)cc1	?	.	16µM*	.	.
COC(=O)c1cnn2c(C(F)(F)F)cc(-c3ccccc3)nc12	-27%	16	-7%	?	?
O=C(CCc1nc2cccnc2n1Cc1ccccc1)NCCc1ccc(Cl)cc1	?	-4	21µM*	-21%	-11%
O=C1CCC(C(=O)N2CCN(c3ccccc3)CC2)CN1CC1CCCCC1 (configuration not stated)	?	14	?	-4%	-4%

Assay outcomes from PubChem BioAssay.
